# Test results: the supplement of paper PMC6555819
# Tests used:
# Test in all cases: PBM binding z-score (relative to random genomic background probes); higher = stronger binding; sequences stand for … in GC…GCGATTGACAGCGTAGAATGAAGG
# [1] = system: PPARg:RXRa DBDmut IVT, anti-RXR (DBD mutation: RXRa K156A/R161A, NR concentration 270 nM, RXRa partner concentration 90 nM)
# Summary of the method: (§1)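 The probes on custom Agilent 4×180K protein-binding microarrays were double-stranded, with 34-nt variable regions bearing direct-repeat seeds, single-nucleotide variants, half-site ablations and random human genomic background sequences. Incubation lasted 1 h with ligand-free nuclear receptor dimers in PBS pH 7.4, 2% milk, 0.02% Triton X-100, 1 mM DTT, 0.2 mg/mL BSA and 0.4 mg/ml salmon testes DNA. Antibodies against each partner (one per run) detected bound dimers, and fluorescence scans were regression-normalized. Binding z-scores take the random background probes as reference.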
# [2] = system: PPARg:RXRa IVT, anti-PPARg (NR concentration 270 nM, RXRa partner concentration 90 nM)
# Summary of the method: as §1
# [3] = system: PPARg DBDmut:RXRa IVT, anti-PPARg (DBD mutation: PPARg1 K132A/R137A, NR concentration 270 nM, RXRa partner concentration 90 nM)
# Summary of the method: as §1
# [4] = system: PPARg DBDmut IVT, anti-PPARg (DBD mutation: PPARg1 K132A/R137A, NR concentration 270 nM)
# Summary of the method: as §1
# [5] = system: PPARg homodimer (NR concentration 180 nM)
# Summary of the method: as §1
# [6] = system: PXR:RXRa (NR concentration 270 nM, RXRa partner concentration 90 nM)
# Summary of the method: as §1
# [7] = system: PXR homodimer (NR concentration 270 nM)
# Summary of the method: as §1
# [8] = system: RARa:RXR (NR concentration 270 nM, RXRa partner concentration 90 nM)
# Summary of the method: as §1
# [9] = system: RARa homodimer (NR concentration 270 nM)
# Summary of the method: as §1
# [10] = system: RARb:RXRa (NR concentration 270 nM, RXRa partner concentration 90 nM)
# Summary of the method: as §1
Sequence,PBM binding z-score [1],PBM binding z-score [2],PBM binding z-score [3],PBM binding z-score [4],PBM binding z-score [5],PBM binding z-score [6],PBM binding z-score [7],PBM binding z-score [8],PBM binding z-score [9],PBM binding z-score [10]
GCTTGTAGATCAAGGTTATGAAAGACTAAGCTAA,1.21,0.962,0.000562,0.0061,0.45,0.681,-0.0933,0.915,-0.0399,0.632
CGTCAAAGTTCAAGGTAACGAAACAGAAAGCAGC,0.745,2.29,0.604,0.231,3.5,3.94,2.79,3.53,1.57,5.11
CAAACTAGGTCAAGAGTTCAAAGTCCGCTTCCCG,8.53,8.57,5.05,5.84,7.86,6.27,10.5,6.61,2.65,4.74
GATACAGGGTAAAGGCCAGAGTACGCGTATTGAT,1.02,2.64,0.254,-0.000144,0.5,0.017,-0.0145,0.137,-0.111,1.18
CCGACTGGGGCAGAAAGGTTACCATTCCATCCGG,1.94,1.83,-1,-1.28,0.284,0.744,-0.202,1.33,0.0232,1.52
CCTTACGGGTCTCGAGGTTATAGCACGACGAGCG,-0.507,0.298,-0.399,-0.982,0.167,0.396,-0.353,0.806,-0.452,0.666
TCATATAGGTAAAAGGGGAAAGTCGGTGTGGTAA,4.82,3.69,1.31,1.21,1.73,0.624,0.862,1.17,2.27,0.958
ACTAGCAGGCCAATGGTCACTCAAGATTAGTCCG,0.92,0.714,-0.0875,-0.449,0.0967,-0.626,-0.69,-0.449,-0.683,0.677
TGAATGAGGTTAAAGATCAGAGAACGTGGCGTCG,1.89,3.53,1.38,0.333,0.79,2,0.0576,3.32,0.124,1.98
CCGAGTAGGTTATGGAGCATTCAGGCAACGGTGA,3.11,2.34,-1.14,-0.703,0.952,-0.208,0.0693,0.144,0.512,0.499
CCTTACGGGTCACTGATAGGTTATAGCATTTGGA,3.46,3.73,1.18,0.0564,2.47,3.6,0.321,4.43,1.27,4.02
CCTCGCAGGACAACAGGAGGTCAGAGCTGCCAGA,-0.0217,0.0775,-0.749,-0.93,1.52,1.89,0.261,2.26,-0.0612,2.28
CCCAGCAGGCCAATCTGGGTCACTCAAGGCTTGA,3.08,4.97,-0.484,-1.45,0.339,1.31,-0.346,1.46,-0.731,1.63
ATACCAAGGTGATCGTGAGGTCGTGGATACTAAC,0.55,1.38,0.414,0.297,1.2,2.53,0.492,3.03,0.48,1.65
TCTTGTATATCAATAGAGGTTAAGAAAGTGCGCT,1.98,1.05,0.574,1.14,0.383,3,0.496,1.54,0.672,0.997
CATTACGGGTCACGAGGTTATAGCACGACGAGCG,5.61,5.99,1.73,1.78,4.62,4.8,0.703,6.52,1.04,4.68
ACTAGCAGGCCAAGTTTGGGTCACTCCAACAAAG,0.7,1.34,-0.265,-0.469,0.235,0.603,-0.498,1.4,-0.0686,1.74
CAAACTAGGTCTCGAAAGGTCAAAGTCGAATGAC,5.54,5.71,2.45,0.645,3.86,5.61,2.13,6.33,2.57,4.4
ATCTCTTGGTAACCAAGTTCAGTGAATGCCGAAC,-0.417,0.552,0.44,0.768,0.28,1.92,2.1,0.475,-0.473,0.956
ATCGGAAGGTCGAAGGTGAGTATACCCACCCGAA,-0.338,1.53,0.343,-0.28,1.26,1.65,0.401,2.34,-0.118,2.55
AATACAGTGTCACTAGGCCAGAGTAGGTACGAAT,1.71,3.04,0.806,0.257,0.169,-0.342,-0.144,-0.182,-0.0529,1.06
CCTATGAGTTGACCATAAGGGCAACCGAAGCTCG,-0.0484,0.26,-0.849,-0.386,1.05,1.1,0.421,1.51,0.579,1.72
ATATGTAAGTTAGCTGGGGTCATTCAGACTAGGC,0.965,1.4,0.49,0.596,1.64,5.82,6.58,5.31,0.998,2.47
TAGCCTAGGTCATTAGGCCAGTATAGTACGCATC,2.12,3.88,0.301,-0.52,1.19,0.87,-0.114,1.79,0.0486,3.24
